Hits are enriched below; roughly 4.5% of the tested compounds scored in any of these assays.
DAX1 inh-1 – DAX1 (NR0B1) inhibitors, primary screen, cell-based, HEK293, Gal4-DAX1, luciferase luminescence. HEK293 Gal4-DAX1 luciferase reporter. inhibition, % at 6.75 µM. hit rate 0.99% among 340,000. AID 504766, 2011;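 active means inhibition above the mean over all tested compounds plus 3 SD, cut at about 4.2% in these data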;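 further: 0% = DAX1-transfected cells with DMSO and 100% = empty-vector control cells with DMSO; inhibition shows as a rise in luminescence from relieved DAX1 repression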
Target sequence (P51843 207-470 limits assumed): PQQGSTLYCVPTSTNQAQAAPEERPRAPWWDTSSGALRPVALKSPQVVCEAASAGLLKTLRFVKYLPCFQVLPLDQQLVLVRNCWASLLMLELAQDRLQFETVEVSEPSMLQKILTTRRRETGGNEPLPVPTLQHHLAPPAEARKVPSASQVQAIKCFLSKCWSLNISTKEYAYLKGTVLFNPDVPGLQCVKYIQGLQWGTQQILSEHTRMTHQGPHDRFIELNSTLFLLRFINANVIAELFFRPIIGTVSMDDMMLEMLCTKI
GAA850 FXN act – FXN promoter activators, primary screen, cell-based, luciferase luminescence, HEK293 lucGAA850 | HEK293 lucGAA850 FXN promoter luciferase reporter, 24 h; percent of 10 µM SAHA response | activation, % at 6 µM | hit rate 0.56% among 360,000;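 active means activation above the average of all compounds screened plus 3 SD, cutoff fixed separately per campaign, cut at about 7.5% in these data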;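 further: 0% = DMSO wells and 100% = 10 µM SAHA wells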
ssDAF12 agonist – S. stercoralis DAF-12 nuclear receptor activators, primary screen, cell-based, luminescence, HEK293, GRIP1 co-expression, lit1-tk-luc | hit rate 1% among 370,000 | AID 652126, 2013 | Nuclear hormone receptor DAF-12 (Strongyloides stercoralis) | HEK293 ssDAF-12/GRIP1 lit1-tk-luc reporter; % of 3 µM dafachronic acid response | activation, % at 6.8 µM;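 active means activation above the mean over all tested compounds plus 3 SD, cut at about 0.9% in these data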;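 further: 0% = DMSO-only wells and 100% = 3 µM delta7-dafachronic acid wells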
DAX1 inh-2 – DAX1 (NR0B1) inhibitors on StAR promoter, primary screen, cell-based, luminescence, SF-1 (NR5A1), full-length DAX-1; HEK293T StAR-luciferase reporter, SF-1/DAX-1 repression relief; inhibition, % at 6.8 µM; hit rate 1.1% among 370,000;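 active means inhibition above the mean over all tested compounds plus 3 SD, cut at about 3.6% in these data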;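 further: 0% = DAX-1 cells with DMSO and 100% = cells lacking DAX-1 with DMSO; higher inhibition means more luminescence from relief of DAX-1 repression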
hgDAF-12 ag – H. glycines DAF-12 receptor agonists, primary screen, cell-based, luminescence, HEK293, GAL4 fusion, UAS-luciferase. HEK293 GAL4-hgDAF12 UAS-luciferase reporter, agonist luminescence; normalized to butyrate control. activation, % at 6.8 µM. hit rate 1.8% among 370,000;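 active means activation above a cutoff set at the mean of all screened compounds plus 3 SD, cut at about 10% in these data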;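 further: 0% = DMSO wells and 100% = sodium butyrate wells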
hcDAF-12 act – H. contortus DAF-12 nuclear receptor activators, primary screen, cell-based, luminescence, HEK293, lit1-tk-luc reporter; activation, % at 6.8 µM; HEK293 hcDAF-12 lit1-tk-luc reporter; 0% DMSO, 100% Δ7-dafachronic acid; hit rate 1.4% among 370,000;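 active means activation above the mean of all tested compounds plus 3 SD, cut at about 5.5% in these data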;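 further: 100% = response to 3 µM Δ7-dafachronic acid high control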
hgDAF12 conf – H. glycines DAF-12 receptor agonists, confirmation, cell-based, luminescence, HEK293, GAL4-LBD fusion. AID 743050, 2013. shares compounds with hgDAF-12 ag. hit rate 80% among 3,300. activation, % at 6.8 µM. HEK293 GAL4-hgDAF12 luciferase reporter, agonist mode; percent of butyrate response;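 active means mean activation over triplicate wells above the hit cutoff derived from the earlier primary screen, cut at about 11% in these data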;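 further: 0% = DMSO low control and 100% = 2 mM sodium butyrate high control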
LXR ag 2 – LXR agonists, Gal4 luciferase reporter, confirmation, counter-screen for hgDAF-12 agonist project, cell-based, luminescence, HEK293, H. glycines campaign. shares compounds with hgDAF-12 ag. 24 h. activation, % at 6.8 µM. 3,300 tested, under 10 active. AID 743051, 2013;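 active means mean activation of the triplicate above a set limit carried over from the primary screen, none filed active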
Numbers without * were called inactive; nt = no result given.

SMILES	DAX1 inh-1	GAA850 FXN act	ssDAF12 agonist	DAX1 inh-2	hgDAF-12 ag	hcDAF-12 act	hgDAF12 conf	LXR ag 2
CC1(c2ccccc2Cl)NC(=O)N(CC(=O)Nc2cccnc2Cl)C1=O (stereo not given)	-1	0	-1	2	0	-1	nt	nt
O=C(NCC1CCCO1)c1cc(-c2ccccc2F)no1 (stereo not given)	2	5	0	1	20*	5.6*	33*	0
CN(C)c1ccc(C=Cc2ccnc3ccccc23)cc1N	nt	nt	-1	1	17*	2	10	0
COc1ccc(/C=C/C(=O)NC2=NCCS2)c(OC)c1	nt	nt	-1	nt	14*	5	15*	1
O=C(Nc1ccc(NC(=O)c2cccs2)cn1)c1ccccc1	1	3	0	3	16*	5	15*	1
COc1ccccc1CCC[C@H](CCS(=O)(=O)C(C)C)CC1CCCCC1	nt	nt	-1	-1	5	-2	nt	nt
O=C(NNC(=S)Nc1ccccc1)c1ccc(O)cc1	6.0*	4	0	3	15*	2	12*	1
CC(=O)c1ccc(NC(=O)c2noc3c2CCCCC3)cc1	2	7	1	3.8*	14*	2	17*	1
CC(C)C(C(=O)NCC1CCCO1)N(C(=O)CNS(=O)(=O)c1ccccc1)c1ccc(F)cc1 (stereo not given)	0	2	-1	0	0	0	nt	nt
Nc1ncnc(N)c1N=Nc1ccccc1	1	6	-2	1	0	-2	nt	nt
O=C(N/N=C/c1cc(O)ccc1[N+](=O)[O-])c1ccc2c(c1)OCCO2	0	5	0	3.6*	18*	4	14*	0
Cc1cc(C(=O)Nc2ccc3c(c2)OCCO3)ccc1[N+](=O)[O-]	-4	1	1	3	18*	5	12*	1
CCOC(=O)C1=C(C)N(C[C@@H]2CC[C@@H](Cc3ccc(-c4ccccc4)cc3)O2)C(=O)NC1c1cccc([N+](=O)[O-])c1 (stereo not given in full)	0	1	0	1	-1	0	nt	nt
COC(=O)[C@H](C)NC(=O)[C@@H]1CC=C[C@@H]2CCN(CCc3ccccc3)C(=O)[C@@H]21	nt	nt	-1	nt	0	1	nt	nt
CC(C)N=C1NN=C(c2ccc(Cl)c(Cl)c2)CS1	nt	5	-1	3	19*	2	19*	1
Cc1nn2c(N)c(-c3ccccc3)cnc2c1-c1ccc(Cl)cc1	1	5	1	1	14*	3	17*	0
CC(=O)Nc1cccc(C(=O)N/N=C/c2ccccc2F)c1	3	6	1	3.7*	14*	5	20*	1
Nn1c(SCC(=O)NC2CCCCC2)nnc1-c1cc(-c2ccccc2)n[nH]1	nt	nt	-2	-1	3	0	nt	nt
CCOC(=O)c1ccc(N2Cc3ccccc3C2=NC(=O)c2ccncc2)cc1	1	3	0	2	5	0	nt	nt
COc1ccccc1Cc1c(-c2ccco2)nc2cc(C)c(Br)c(C)n12	nt	nt	0	1	1	1	nt	nt
Cc1ccc(/C=N/NC(=O)c2ccccn2)s1	1	1	0	3	15*	4	14*	1
O=C(Nc1ccc(N2CCCCC2)cc1)c1cncc(Br)c1	1	1	0	2	15*	2	14*	1
CC(C)(C)C(=O)Nc1nc2ccc(S(C)(=O)=O)cc2s1	3	2	-1	0	14*	3	13*	0
c1ccc(CSc2ccc(-c3ccccn3)nn2)nc1	1	3	0	3	16*	3	10	1
Nc1c(C(=O)Nc2ccccc2)sc2nc(N3CCOCC3)c3c(c12)CCCC3	0	2	1	3.8*	15*	2	5	0
SMILES	DAX1 inh-1	GAA850 FXN act	ssDAF12 agonist	DAX1 inh-2	hgDAF-12 ag	hcDAF-12 act	hgDAF12 conf	LXR ag 2
O=[N+]([O-])c1ccc(O)c(/C=N/Nc2ccccc2Cl)c1	0	4	0	2	16*	2	10	1
O=C(Nc1ccc2c(c1)CCC2)Nc1ccc2c(c1)OCO2	2	2	-1	1	14*	1	14*	1
COc1ccc(NC(=O)CCn2cccc2)cc1	2	1	-1	0	1	-2	nt	nt
CCCC[C@H]1C2CC(OC(=O)Nc3ccccc3C)C(C2)[C@H]2CCCCN21 (stereo not given in full)	nt	nt	-1	0	6	-2	nt	nt
COc1ccc(C2(C)NC(=O)N(CC(=O)Nc3ccc(-c4nc5ccc(C)cc5s4)cc3)C2=O)cc1 (stereo not given)	nt	5	0	4	19*	2	11*	0
CCCC1CCC2(CC1)CCC2OC(=S)Nc1cccc(C(F)(F)F)c1 (stereo not given)	nt	nt	-2	nt	-3	0	nt	nt
C[C@@H]1OCN(C)[C@H]2C[C@H]3c4[nH]c5cccc(-c6ccccc6)c5c4CCN3C[C@@H]12	nt	nt	-1	0	3	-2	nt	nt
Cc1ccc(/C=N/NC(=O)c2ccoc2C)o1	1	2	0	2	14*	5	4	0
O=C(O)c1ccc(N/N=C/C2=Cc3ccccc3OC2)cc1	11*	6	0	4.1*	19*	3	16*	0
CCCC(=O)N=C1SC2CS(=O)(=O)CC2N1c1ccc(-c2nc3ccc(C)cc3s2)cc1 (stereo not given)	1	7	0	2	18*	6.0*	9	1
CCCCNC(=O)COn1nnc2ccc(S(=O)(=O)N3CCOCC3)cc21	0	0	-1	2	0	0	nt	nt
Cc1ccc2nc(-c3ccc(NC(=O)CSc4nccc(=O)[nH]4)cc3)sc2c1	2	1	0	2	14*	5	12*	1
Cc1ccc(CSc2nnc(-c3cc(-c4ccc(F)cc4)n[nH]3)n2N)cc1	nt	nt	-2	0	0	-4	nt	nt
Fc1ccc(Nc2nc3ccccc3s2)cc1	3	5	0	3	26*	5	12*	0

Screening data from PubChem BioAssay.
